HT1080 IDH1KD tx: toxicity to HT-1080 IDH1 knockdown cells (counter line) | Potency, µM (titrated, usually from 46.1 µM), without a hit: top-dose activity, negative = toxicity, hits mostly cytotoxic | HT-1080 IDH1 knockdown viability, ATP luminescence, 48 h | actives 2% (n = 360,000);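 further: potency means the concentration at half of the fitted maximal effect; 0% = DMSO wells and -100% = cell-free medium wells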
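HT-1080-IDH1KD cells (IDH1 knocked down), 750/well in RPMI with 5% FBS, treated with compound 48 h at 37 degrees C. Viability by CellTiter-Glo luminescence, normalised to DMSO and no-cell wells; concentration-response curves classed.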
HT1080NT lethal: kills 2HG-producing HT-1080-NT fibrosarcoma cells; HT-1080-NT fibrosarcoma viability, CellTiter-Glo ATP luminescence, 48 h; Potency, µM (top dose mostly 46.1 µM), without a hit: top-dose activity, negative = less viability, actives largely listed as cytotoxic; actives 1.6% (n = 360,000);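 further: NT is the 2HG producing partner of a matched IDH1 knockdown line; potency means the concentration at half of the fitted maximal effect; 0% = DMSO-treated cells and -100% = media-only wells without cells; nearly all actives have a fitted effect of over 55% in size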
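HT-1080-NT; 750 cells/well; 5% FBS RPMI; 48 h compound, 37 degrees C; CellTiter-Glo luminescence; curve fitting and curve-class assignment.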
ELG1 DNA repair: blocks ELG1-dependent DNA repair in HEK293T cells; HEK293T ELG1-luciferase reporter, luminescence, 16 h; DNA damage induced by 5-fluorouridine; AID 504467; actives 2.3% (n = 330,000); Potency, µM (titrated, usually from 46.1 µM), for the others: at the highest dose activity change, negative = inhibition, hits mostly inhibitors; further: potency means the concentration at half of the fitted maximal effect; nearly all actives have a fitted effect of over 55% in size
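DMSO vehicle served as the neutral condition. Each well held 2,000 cells given 5-fluorouridine plus compound; after 16 hr at 37 °C/5% CO2, ONE-Glo was added and luciferase measured 30 min later.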
DT40 TDP1 no CPT: qHTS for Inhibitors of human tyrosyl-DNA phosphodiesterase 1 (TDP1): qHTS in cells in absence of CPT; Potency, µM (series often up to 46.2 µM), for the others: at the top dose activity change, negative = growth inhibition, actives largely listed as inhibitors; actives 15% (n = 420,000); DT40 Tdp1-/- hTDP1 cells, no CPT, ATP luminescence, 48 h; further: potency means the concentration at half of the fitted maximal effect; nearly all actives have a fitted effect of over 55% in size
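Cells were dispensed at 400 per well, compounds added by pin tool, plates incubated ≥48 hr at 37 °C, then CellTiter-Glo added for 30 min at room temperature before luminescence reading. Line: DT40 Tdp1-/- complemented with hTDP1; camptothecin omitted.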
IL1B secr inh: inflammasome signaling inhibition, IL-1 beta readout | THP-1 LPS/ATP IL-1B secretion, AlphaLISA, 16 h; active compounds read low | activity change, % at 57.5 µM | actives 4.7% (n = 360,000) | AID 743279; in the data active means activity change below about -50%; inconclusive means mostly about -30% to -49%
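Secreted IL-1B measured by AlphaLISA bead assay after 16 h compound exposure of THP-1 cells; compounds (final up to 57.5 uM) added 1 h before LPS (250 ng/mL) and ATP (1.25 mM) stimulation; lower signal means less secretion.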
TDP1 cell CPT: growth inhibition of DT40 Tdp1-/-;hTDP1 cells with camptothecin (screen for TDP1 inhibitors); chicken DT40 Tdp1-/-;hTDP1 cells + 20 nM CPT, ATP luminescence, 48 h; Potency, µM (series often up to 46.2 µM), without a hit: at the highest dose activity change, negative = growth inhibition, usual class: inhibitors; actives 12% (n = 420,000); further: potency means the concentration at half of the fitted maximal effect; nearly all actives have a fitted effect of over 55% in size
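Chicken DT40 Tdp1-/- cells complemented with human TDP1, 400 cells/well, exposed to compounds plus 20 nM camptothecin for at least 48 h at 37 C; viability read as ATP content by CellTiter-Glo luminescence.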
* marks the source's active call; other numbers are inactive results; u = inconclusive; x = no result shown; [ ] = dose if it differs, or a comment. Shown are actives, neighbours in structure and some others; about 19% of the full set was active somewhere. Unless noted, the call rests on the fitted dose curve; in most records, active means well fitted curve in the direction sought with a large enough effect; inconclusive means small, poorly fitted or top-dose-only effect, or another doubt; inactive means no such curve, though single readings can be large; an effect the other way counts as inactive or inconclusive. Unless noted, on the % scale 0 is the no-effect control and ±100 the full control effect.

SMILES | HT1080 IDH1KD tx | HT1080NT lethal | ELG1 DNA repair | DT40 TDP1 no CPT | IL1B secr inh | TDP1 cell CPT
Cc1ccc2[nH]c(=O)c(CN(C(=O)c3cccs3)c3ccccc3)cc2c1 | -11% | -3% | u | 16µM* | 1 | u
COc1ccc(CCN(C)c2ncnc3sccc23)cc1OC | -7% | -16% | u | -61% | -53* | u
CCn1c(O)c(N=NC(=S)NCC2CCCO2)c2ccccc21 (stereo not drawn) | -12% | -18% | 0% | 9.2µM* | 34 | 13µM*
CC(Oc1cccc(Cl)c1)C(=O)Nc1cc(Cl)ccc1N1CCOCC1 (stereo not drawn) | 4% | 6% | u | u | -14 | 21µM*
CCOC(=O)c1cnc(SSc2ncc(C(=O)OCC)c(N)n2)nc1N | -4% | 1% | u | 15µM* | 0 | 23µM*
CC1=NNC(=O)C1CCC(=O)N/N=C/c1ccco1 (stereo not drawn) | 17% | 12% | 4% | -5% | -19 | -18%
COc1cc2ncnc(NCCc3ccccc3)c2cc1OC | 5% | 10% | u | 9.2µM* | 0 | 13µM*
COc1cccc(NC(=O)COc2cccc(-n3cnnn3)c2)c1 | 6% | 5% | -9% | 11% | 0 | 1%
CC(C)C(=O)N1CCC1(C)C(=O)NCc1ccc(C(C)(C)C)cc1 (stereo not drawn) | 5% | 12% | x | u | 25 | u
O=C1NC(c2ccccc2)=C(c2ccccc2)C1=O | 20% | 18% | 1% | -5% | 12 | -12%
Cc1cc(C)cc(NC(=O)C2CCN(S(=O)(=O)c3ccc4c(c3)NC(=O)C(C)S4)CC2)c1 (stereo not drawn) | -20% | 0% | u | -24% | u | u
CC(C)(C)C(=O)Nc1sc2c(c1C#N)CCN(Cc1ccccc1)C2 | -1% | -14% | 0% | 23µM* | -19 | u
COc1cc([N+](=O)[O-])ccc1-c1ccc(/C=C2\C(=O)ON=C2c2ccccc2)o1 | -2% | -3% | x | 9.2µM* | 25 | 12µM*
C/C=C(/C)C(=O)OC(C)(C)[C@@H]1Cc2c(ccc3ccc(=O)oc23)O1 | 11% | 6% | -5% | u | 6 | 18µM*
CCOc1ccc(S(=O)(=O)N2CCC(C(=O)Nc3ccc(C)c(S(=O)(=O)N4CCOCC4)c3)CC2)cc1 | -12% | -9% | x | u | 3 | u
Cc1cc(C)n(C(C)CNC(=O)c2ccc3c(c2)OCO3)n1 (stereo not drawn) | -1% | 1% | 12% | -5% | 22 | -2%
CCCN(CC(=O)Nc1cc(Cl)ccc1Cl)C(=O)CN1C(=O)C2CCCCC2C1=O (stereo not drawn) | -7% | 1% | -3% | -18% | 0 | -6%
CC(=O)c1ccc(OC(=O)COc2ccccc2)cc1 | 0% | 0% | 4% | 22% | 14 | 4%
Cc1ccc(C)c(NC(=O)Cn2c(=O)nc(-c3ccccc3)c3ccccc32)c1 | x | x | x | -20% | x | 5%
CCOc1ccc(S(=O)(=O)N2CCCCC2)cc1NC(=O)Cc1ccc(OC)cc1 | -5% | -6% | x | u | -1 | u
FC(F)(F)c1cccc(Nc2c3c(nc4ccc(Cl)cc24)CCC3)c1 | x | x | x | 6.5µM* | x | 7.3µM*
Cc1nnc(NCC=Cc2ccccc2)s1 | 6% | 22% | x | -5% | 32 | 0%
COc1ccc(N2CCN(C(=O)c3cc(=O)c4cc(C)ccc4o3)CC2)cc1 | -5% | -1% | -10% | u | -6 | -28%
Cn1cc(/C=C2\SC(=O)N(c3ccc(O)cc3)C2=O)c2ccccc21 | u | u | u | 16µM* | u | u
Cc1ccc(Cn2c(C(=O)Nc3ccc(Cl)cc3)cc3sccc32)cc1 | x | x | x | -28% | x | u
SMILES | HT1080 IDH1KD tx | HT1080NT lethal | ELG1 DNA repair | DT40 TDP1 no CPT | IL1B secr inh | TDP1 cell CPT
O=C(CCn1c(=O)[nH]c2ccccc21)NCC1Cc2cc(Cl)cc(-c3ccncc3)c2O1 (stereo not drawn) | x | x | x | -27% | x | 4%
CN(C)S(=O)(=O)c1ccc(C(=O)NCc2nnc(SCC(=O)NCc3ccco3)o2)cc1 | 7% | 2% | 1% | -6% | 0 | 2%
COc1ccc(NC(=O)c2c(NC(=O)Cc3ccccc3)sc3c2CCCC3)cc1 | x | x | x | -21% | x | -10%
NS(=O)(=O)c1ccc(CNC(=O)c2ccc(S(=O)(=O)NCc3ccco3)cc2)cc1 | 5% | 3% | 17% | -8% | -10 | 2%
CCCCOC(=O)c1ccc(-c2ccc(/C=N/NC(=S)NCC)o2)cc1 | -23% | 2.8µM* | u | 7.3µM* | 18 | 5.8µM*
CCC(C)N(C(=O)c1csnn1)C(C(=O)NC1CCCC1)c1ccccc1F (stereo not drawn) | 6% | 27% | u | -24% | 0 | -29%
CC(=NN=C(C)c1ccc(O)cc1)c1ccc(O)cc1 | -1% | -19% | x | 16µM* | -10 | u
CCCCC#Cc1cncc(C(=O)N/N=C/c2ccccc2)c1 | -11% | -2% | -5% | -14% | -13 | -1%
COc1ccc(Cn2c(O)c(/C=N/NC(=O)c3cccnc3)c3ccccc3c2=O)cc1 | 21µM* | u | 18µM* | 23µM* | 131 | 15µM*
Cc1ccc(-n2c(=O)[nH]c3c(C(N)=O)nc(-c4ccc(C)o4)nc32)cc1 | u | -20% | u | 13µM* | 14 | 9.2µM*
C[C@H](CO)N1C[C@H](C)[C@@H](CN(C)Cc2ccc(C(=O)O)cc2)Oc2c(NS(=O)(=O)c3cn(C)cn3)cccc2C1=O | 0% | 2% | 26% | -17% | 20 | 6%
COc1ccc(OCC2c3cc(OC)c(OC)cc3CCN2C(=O)C(C)C)cc1 (stereo not drawn) | -17% | -3% | u | 23µM* | 20 | u
Cn1c(Oc2ccc(F)cc2F)c(C=O)c2ccccc21 | 12% | -11% | u | u | -88* | -12%
O=C(NC1CCCCC1)c1ccc(CSc2nc3ccncc3n2Cc2cccc(F)c2)cc1 | x | x | x | 18µM* | x | u
CC(=O)OC1COC(n2c(O)c(N=NC(N)=S)c3ccccc32)C(OC(C)=O)C1OC(C)=O (stereo not drawn) | 13% | 8% | -4% | 0% | 7 | -25%
Cc1cc(Nc2cccc(C(F)(F)F)c2)nc2ccc(NC(=O)c3cccnc3)cc12 | x | x | x | 2.3µM* | x | 4.1µM*
COc1ccc(C2NC(C(=O)O)Cc3c2[nH]c2ccccc32)cc1CN1CCN(c2ccc(F)cc2)CC1 (stereo not drawn) | 0% | -5% | 3% | 2% | 19 | -13%

Source: PubChem BioAssay
